In PubChem BioAssay (NCATS) one finds Potency and activity change, negative = inhibition data, which are given here for 32 molecules.

Results filed as inconclusive are left out. A number with no mark means an inactive call. Active and inactive are the calls of the source. Calls come from the whole dose curve; as a rule, active = well fitted curve in the direction sought with a large enough effect; inconclusive = small, poorly fitted or top-dose-only effect, or another doubt; inactive = no such curve, though single readings can be large; an effect the other way counts as inactive or inconclusive. Square brackets hold non-standard residues; d marks the D form. Peptide text beside a SMILES is read from it. * marks the point of attachment. Dolaproine = CO[C@@H]([C@@H]1CCCN1)[C@@H](C)C(=O)O; Dil = CC[C@H](C)[C@H](NC)[C@@H](CC(=O)O)OC; Doe = c1ccc(C[C@H](N*)c2nccs2)cc1; Aib = CC(C)(N)C(=O)O

Experiment [1] concerns the target Aldehyde dehydrogenase, mitochondrial (Homo sapiens) (UniProt P05091). Nature of the experiment: qHTS for Inhibitors of the Aldehyde Dehydrogenase Family (ALDH2) Primary screen (AID 2061308).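 Note: plate controls were vehicle for no effect and reference inhibitor for full effect; nearly all actives have a fitted effect of over 55% in size.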 In general terms: In qHTS, concentration-response curves come from the screen itself.
Experiment [2] has as its target Retinaldehyde dehydrogenase 3 (Homo sapiens) (UniProt P47895). As to the kind of experiment: qHTS for Inhibitors of the Aldehyde Dehydrogenase Family (ALDH1A3) Primary screen (AID 2061315).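 Note: plate controls were DMSO vehicle for no effect and reference inhibitor for full effect.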

As for `CO[C@@H]1C[C@H](O[C@H]2CC[C@@]3(C)C(CCC4C3CC[C@]3(C)[C@@H](C5=CC(=O)OC5)[C@@H](OC(C)=O)CC43O)C2)O[C@H](C)[C@@H]1O[C@H]1O[C@H](CO[C@@H]2O[C@H](CO)[C@@H](O)[C@H](O)[C@H]2O)[C@@H](O)[C@H](O)[C@H]1O` (some centres undefined), the Potency entry in experiment [1] and in experiment [2] was “inactive” throughout.
As to `COC1C(O)C(OC2CCC3(C=O)C(CCC4C3CCC3(C)C(C5=CC(=O)OC5)CCC43O)C2)OC(C)C1OC1OC(CO)C(O)C(O)C1O` (centres undefined), the Potency entry in experiment [1] and in experiment [2] was “inactive” in each case.
On to `O=C(NCCN1CCC2(CC1)C(=O)NCN2c1cccc(F)c1)c1ccc2ccccc2c1`, for which the Potency result in experiment [1] and in experiment [2] was “inactive” in each case.
On to `Cc1cccc(NC(=O)N[C@H]2CN(C)c3ccccc3C(c3ccccc3)=N2)c1`, for which the Potency result in experiment [1] and in experiment [2] was “inactive” each time.
In the case of `C[C@]12CC[C@@H](O)C[C@@H]1CC[C@@H]1[C@@H]2CC[C@]2(C)C(=O)[C@@H](Br)C[C@@H]12`, the Potency result in experiment [1] and in experiment [2] was “inactive” each time.
`Cc1cccc2nc(NC3=NC(c4[nH]ncc4Cl)C4=C(CCCC4=O)N3)oc12` (centres undefined): the Potency entry in experiment [1] and in experiment [2] was “inactive” throughout.
Turning to `O=C(N[C@@H]1N=C(c2ccccc2F)c2cccc3c2N(CC3)C1=O)c1cc2ccccc2[nH]1`, the Potency entry in experiment [1] and in experiment [2] was “inactive” throughout.
As to `C=C(CO)[C@@]12O[C@@H]1[C@@]1(C)C(=CC2=O)CC[C@@H](O)[C@@H]1C`, the Potency result in experiment [1] and in experiment [2] was “inactive” each time.
With `CCCc1ccc(NC(=O)c2ccc3c(c2)NC(=O)CS3)cc1`, the Potency entry in experiment [1] and in experiment [2] was “inactive” in each case.
Take `Fc1cc(F)c2c(c1)C1C=CCC1C(c1cccnc1)N2` (centres undefined): the Potency entry in experiment [1] and in experiment [2] was “inactive” in each case.
Turning to `COC(=O)c1ccc(O)c2ncc(N3CCN(C)CC3)cc12`, the Potency entry in experiment [1] and in experiment [2] was “inactive” each time.
Consider `CO[C@H]1[C@H](O)[C@H](O[C@H]2CC[C@]3(C=O)C4CC[C@]5(C)[C@H](C6=CC(=O)OC6)CC[C@]5(O)C4CC[C@@H]3C2)O[C@@H](C)[C@@H]1O` (some centres undefined), for which the Potency result in experiment [1] and in experiment [2] was “inactive” each time.
In the case of `O=C(Nc1nnc(-c2cccs2)o1)c1ccc(Cl)cc1`, the Potency result in experiment [1] and in experiment [2] was “inactive” each time.
For the molecule `COC1CC(O[C@H]2CC[C@@]3(C)C(CCC4C3CC[C@]3(C)[C@@H](C5=CC(=O)OC5)CC[C@]43O)C2)OC(C)C1O` (some centres undefined), the Potency result in experiment [1] and in experiment [2] was “inactive” throughout.
As for `CC(C)CCn1c(CN2CCN(C(=O)C3CC3)CC2)nc2c1c(=O)n(C)c(=O)n2C`, the Potency result in experiment [1] and in experiment [2] was “inactive” each time.
As to `CC[C@H](C)[C@@H]([C@@H](CC(=O)N1CCC[C@H]1[C@H](OC)[C@@H](C)C(=O)N[C@@H](Cc1ccccc1)c1nccs1)OC)N(C)C(=O)[C@@H](NC(=O)C(C)(C)N)C(C)C` (H-[Aib]V[Dil][Dolaproine]-Doe), the Potency result in experiment [1] and in experiment [2] was “inactive” in each case.
Take `COC1CC(OC2CCC3(C=O)C(CCC4C3CCC3(C)C(C5=CC(=O)OC5)CCC43O)C2)OC(C)C1OC1OC(CO)C(O)C(O)C1O` (centres undefined): the Potency result in experiment [1] and in experiment [2] was “inactive” each time.
In the case of `CCOc1ccc(CCNC(=O)c2ccc(Oc3ccccc3)cc2)cc1OCC`, the Potency entry in experiment [1] and in experiment [2] was “inactive” in each case.
As to `CCOc1ccc(CCNC(=O)c2cc3ccccc3n2Cc2cccc(C)c2)cc1OCC`, the Potency result in experiment [1] and in experiment [2] was “inactive” in each case.
Take `CC(=O)OC1CC(O)C2(C)C(CC(OC(C)=O)C3(C)C2CCC2(C)C(c4ccoc4)C(=O)C4OC423)C1(C)C` (centres undefined): the Potency result in experiment [1] and in experiment [2] was “inactive” in each case.
Turning to `S=P(c1ccccc1)(c1ccccc1)c1c[n+](Cc2ccccc2)c2ccccn12`, the Potency entry in experiment [1] and in experiment [2] was “inactive” each time.
In the case of `COc1cccc(CNc2ccc(C(=O)Nc3nccs3)cc2)c1O`, the Potency entry in experiment [1] and in experiment [2] was “inactive” each time.
Turning to `Cc1cccc(-n2cnc3cc(C(=O)N4CCCC(C)C4)ccc32)c1` (centres undefined), the Potency entry in experiment [1] and in experiment [2] was “inactive” throughout.
In the case of `CC[C@H](C)[C@H](NC(=O)[C@H]1CCCCN1C)C(=O)N(COC(=O)CC(C)C)[C@H](C[C@@H](OC(C)=O)c1nc(C(=O)N[C@@H](Cc2ccc(O)cc2)C[C@H](C)C(=O)O)cs1)C(C)C`, the activity change, negative = inhibition in experiment [1] is -2.41% [at 1.12 µM]; in experiment [2] it was 6.02% [at 1.12 µM].
`COc1cccc(CNc2ccc(S(=O)(=O)Nc3ccc4ccccc4c3)cc2)c1O`: the Potency result in experiment [1] and in experiment [2] was “inactive” in each case.
Regarding `COC(=O)c1nc(-c2cccc3ccccc23)oc1OC`, the Potency result in experiment [1] and in experiment [2] was “inactive” throughout.
In the case of `S=P(c1ccccc1)(c1ccccc1)c1cnc2ccccn12`, the Potency entry in experiment [1] and in experiment [2] was “inactive” throughout.
Take `CCC1CN2CCC3(C(=O)Nc4cccc(O)c43)C2CC1/C(=C/OC)C(=O)OC` (centres undefined): the Potency entry in experiment [1] and in experiment [2] was “inactive” each time.
As to `C=C(C)[C@H]1O[C@H]2CC[C@@]3(C)[C@@](O)(CC[C@H]4[C@@H]5OC(C)(C)[C@H]6C[C@@H]7C(=C)Cc8c(Cl)cc9[nH]c(c5c9c8[C@@]76O)[C@@]43C)[C@]23O[C@@H]3[C@H]1O`, the Potency entry in experiment [1] and in experiment [2] was “inactive” in each case.
For `CCOc1ccc(CCNC(=O)c2ccccc2)cc1OCC`, the Potency result in experiment [1] and in experiment [2] was “inactive” in each case.
Turning to `N#Cc1ccc(NC(=O)Nc2nnc(-c3ccncc3)s2)cc1Cl`, the Potency result in experiment [1] and in experiment [2] was “inactive” throughout.
Turning to `CN1CCc2cc3c(cc2[C@H]1[C@@H]1OC(=O)c2c1ccc1c2OCO1)OCO3`, the Potency entry in experiment [1] and in experiment [2] was “inactive” in each case.
